In PubChem BioAssay (Tox21):
Records with an inconclusive call do not appear. Unmarked numbers belong to inactive results. The source made the active and inactive calls. The call rests on the fitted dose curve; in most records, active means well fitted inhibition curve with a large enough effect in the repeat runs; inconclusive means weak or mixed curves; inactive means no such curve, though single readings can be large or run the other way.

Target: Cytochrome P450 3A4 (Homo sapiens) (UniProt P08684)
Sequence (P08684 whole entry, looked up): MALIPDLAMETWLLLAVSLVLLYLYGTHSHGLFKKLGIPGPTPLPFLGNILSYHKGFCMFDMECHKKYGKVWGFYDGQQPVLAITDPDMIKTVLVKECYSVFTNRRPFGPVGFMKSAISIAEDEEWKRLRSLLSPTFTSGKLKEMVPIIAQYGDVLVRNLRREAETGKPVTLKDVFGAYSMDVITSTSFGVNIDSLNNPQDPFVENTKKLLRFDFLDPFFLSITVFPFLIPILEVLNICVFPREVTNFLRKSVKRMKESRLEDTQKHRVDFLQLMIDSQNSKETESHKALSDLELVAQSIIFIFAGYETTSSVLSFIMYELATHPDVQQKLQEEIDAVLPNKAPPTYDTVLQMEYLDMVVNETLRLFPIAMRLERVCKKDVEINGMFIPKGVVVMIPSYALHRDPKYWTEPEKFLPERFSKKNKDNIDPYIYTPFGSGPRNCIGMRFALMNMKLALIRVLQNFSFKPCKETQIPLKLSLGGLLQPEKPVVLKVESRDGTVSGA
Assay: Cytochrome P450 Family 3 Subfamily A Member 4 (CYP3A4) small molecule antagonists: luciferase reporter qHTS assay (AID 1671201); further: nearly all actives have a fitted effect of over 50% in size
Details: P450-Glo CYP3A4 enzyme, luciferin luminescence, 1 h; series mostly up to 115 µM; activity change, negative = inhibition: at the top concentration
Description: National Center for Advancing Translational Sciences [NCATS]
U.S. Environmental Protection Agency [EPA]
National Institutes of Environmental Health Sciences [NIEHS]
National Toxicology Program [NTP]
U.S. Food and Drug Administration [FDA]
Cytochrome P450 (CYP) enzymes are membrane-bound hemeproteins that play a key role in metabolism of drugs and xenobiotics. Evaluation of the effect of chemicals on CYP isozymes is useful to minimize the adverse drug reactions and toxicities in drug development process. Tox21 chemicals were tested for their effect on CYP enzyme activities by using P450-Glo (TM) screening systems (Promega Corporation, Madison, WI). These systems provide a luminescent method containing proluciferin substrates and are converted to luciferin products by CYP isozymes. The luciferin products formed are detected with a luciferin detection reagent, and the amount of light produced is proportional to CYP activity. P450-Glo (TM) CYP3A4 screening system (Catalog. No. V9910) was used to detect the compounds that interfere in CYP3A4 activity. The positive control compound used for CYP3A4 assay is ketoconazole (Sigma-Aldrich, St. Louis, MO).
Tox21 Assay Protocol Summary:
Two ul of enzyme-substrate mix was dispensed into medium binding white/solid 1536-well plates (Greiner Bio-One North America Inc., Monroe, NC) using a BioRaptr Flying Reagent Dispenser (FRD, Beckman Coulter, Brea, CA). Compounds dissolved in DMSO and positive control (ketoconazole) were transferred to the assay plates at 23 nl using a Pintool station (Wako, San Diego, CA). The assay plates were incubated at room temperature for 10 min. Then 2 ul of NADPH regeneration solution was added to each well of the assay plates using an FRD and incubated at room temperature for 1 h. The reaction was stopped by adding 4 ul of detection reagent using an FRD and after 20 min incubation at room temperature the luminescence signal was measured using a ViewLux plate reader (Perkin Elmer, Shelton, CT). Data were expressed as relative luminescence units.
On the % scale 0 is the no-effect control and ±100 the full control effect; potency means the concentration at half of the fitted maximal effect.

Compound	activity change, negative = inhibition	Potency
COC(C)(C)C	-2.39%	
CCCSP(=S)(OCC)Oc1ccc(Cl)cc1Cl (stereo not given)		2830 nM (active)
Cc1ncsc1CCCl	37.6% [at 52.9 µM]	
Oc1c(Cl)cccc1Cl	35.4%	
CCCSC(=O)Cl	6.64%	
NC1=NC(=O)C(c2ccccc2)O1 (stereo not given)	22.2% [at 52.9 µM]	
CC(C)COP(=O)(OCC(C)C)OCC(C)C	-9.98%	
CCOP(=S)(OCC)SCSP(=S)(OCC)OCC		1260 nM (active)
CC(C(O)c1ccccc1)N(C)C/C=C/c1ccccc1 (stereo not given)	-25.2% [at 52.9 µM]	
CC1CCC(=O)O1 (stereo not given)	0.512%	
COP(=S)(OC)Oc1c(Cl)cc(C)cc1Cl		5030 nM (active)
Nc1c(Br)cc([N+](=O)[O-])cc1[N+](=O)[O-]	-21.8%	
CCOP(=S)(Oc1cnc(C(C)(C)C)nc1)OC(C)C (stereo not given)		1590 nM (active)
COP(N)(=S)Oc1ccccc1C(=O)OC(C)C (stereo not given)		2000 nM (active)
Cc1cc(C)nc(Nc2ccccc2)n1	8.34%	
CC(C1CC1)C(O)(Cn1cncn1)c1ccc(Cl)cc1 (stereo not given)		888 nM (active)
N#CC(O)c1ccccc1 (stereo not given)	3.09%	
O=C(Nc1ccccc1)c1ccccc1I		15900 nM (active)
C[N+](=O)[O-]	4.01%	
COc1cc(OC)nc(NC(=O)NS(=O)(=O)c2ncccc2C(=O)N(C)C)n1	-0.005%	

Compound	activity change, negative = inhibition	Potency
Cc1ncc(CNC(=O)N(CCCl)N=O)c(N)n1	7.91% [at 52.9 µM]	
O=c1oc2ccccc2c(O)c1C1CCCc2ccccc21 (stereo not given)		31700 nM (active)
CCOP(=S)(OCC)Oc1nc(Cl)n(C(C)C)n1		1590 nM (active)
CSc1nc(N=[N+]=[N-])nc(NC(C)C)n1	21.1%	
O=C1CN=C(c2ccccc2)c2cc([N+](=O)[O-])ccc2N1	8.14% [at 52.9 µM]	
CCOP(=O)(OCC)OP(=O)(OCC)OCC	-2.73%	
OC(c1ccccc1)(c1ccccc1)C1CCNCC1	-6.48% [at 52.9 µM]	
CC1(C)CON(Cc2ccccc2Cl)C1=O	26.6%	
c1cc[c]([Hg][c]2ccccc2)cc1	5.83%	
C[C@H]1CCC[C@H](O)CCCCCc2cc(O)cc(O)c2C(=O)O1		715 nM (active)
ClCCOCOCCCl	3.81%	
CNC(=O)Oc1ccc(N(C)C)c(C)c1	0.572%	
Fc1cc(Br)ccc1CBr	2.8% [at 52.9 µM]	
Nc1cc(Cl)ccc1O		21700 nM (active)
CCC(Cl)[N+](=O)[O-] (stereo not given)	10.3%	
CCN(CC)C(C)C(=O)c1ccccc1 (stereo not given)	10.8% [at 52.9 µM]	
CC(=O)CC(c1ccc(Cl)cc1)c1c(O)c2ccccc2oc1=O (stereo not given)	-4.7%	
COC(=O)C1=CCCN(C)C1	0.371% [at 52.9 µM]	
CCOP(=O)(N=C1SCCS1)OCC	0.17%	
CCCCP(CCCC)CCCC	-20.6%	
